D2 ag-1: agonists of human D2 dopamine receptor; P14416; HEK293 T-REx D2 cells, calcium flux agonist mode; activation, % at 2 µM; actives 0.53% (n = 340,000); AID 485358;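 active = activation over 3 SD above normal in the single-dose calcium agonist read, cut at about 30% in these data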
Target sequence (P14416 whole entry, looked up): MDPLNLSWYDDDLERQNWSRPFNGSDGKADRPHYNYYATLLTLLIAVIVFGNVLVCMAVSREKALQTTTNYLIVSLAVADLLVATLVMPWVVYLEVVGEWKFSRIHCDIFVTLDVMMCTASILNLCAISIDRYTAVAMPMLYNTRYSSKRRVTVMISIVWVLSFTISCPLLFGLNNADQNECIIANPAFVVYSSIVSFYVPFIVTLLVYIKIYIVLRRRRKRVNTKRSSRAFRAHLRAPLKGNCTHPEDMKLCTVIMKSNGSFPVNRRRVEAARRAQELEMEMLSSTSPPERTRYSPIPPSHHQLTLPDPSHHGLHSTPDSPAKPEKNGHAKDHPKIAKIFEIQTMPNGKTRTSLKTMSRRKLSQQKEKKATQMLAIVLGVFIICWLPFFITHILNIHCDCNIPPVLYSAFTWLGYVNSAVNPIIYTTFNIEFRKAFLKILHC
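Agonism scored from kinetic calcium signal (1 read/sec, 180 s) following compound pin transfer, after a 10 s baseline. Cells: HEK293 Trex line expressing inducible D2 receptor coupled to calcium, dye-loaded after overnight culture at 30 C.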
D2 antagonist: antagonists of human D2 dopamine receptor; AID 485344; inhibition, % at 10 µM; P14416; actives 2% (n = 340,000); HEK293 TREx D2 cells, calcium flux, dopamine EC80; in the data active = inhibition above about 30%; inactive = below that, where a call was filed
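Inhibition of EC80 dopamine-driven calcium flux, recorded kinetically, defines activity here; cells are a tetracycline-induced HEK293 T-REx line expressing force-coupled D2.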
D2 PAM-1: human D2 receptor positive allosteric modulation; P14416; DiscoveRx D2 beta-arrestin cells, luminescence, 90 min; 100% = 57 uM dopamine signal; potentiation, % (test concentration not listed); actives 0.23% (n = 360,000); AID 624464; in the data active = potentiation above about 50%; inconclusive = mostly about 30% to 49%
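PathHunter D2 cells, attached overnight at 37 deg C, received compound in DMSO plus dopamine at EC20 (50 nM final) for 90 min at 37 deg C. Beta-arrestin recruitment was read as luminescence after 1 h with detection reagent at ambient temperature.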
D2 PAM-2: positively modulates the human D2 dopamine receptor allosterically; HEK293 T-REx D2, calcium flux, EC20 dopamine potentiation; actives 0.34% (n = 340,000); P14416; potentiation, % at 10 µM; AID 485347;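 active = potentiation over 3 SD above the plate norm, cut at about 30% in these data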
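Tetracycline-induced Hek293 Trex D2 cells, force-coupled to calcium, loaded with no-wash calcium dye. Compound added with 180 s kinetic read for agonism, then EC20 dopamine and a further 180 s read for potentiation.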
D2 ag-2: agonists of human D2 dopamine receptor (beta-arrestin); activation, % (test concentration not listed); DiscoveRx PathHunter D2 beta-arrestin, luminescence, 90 min; 100% = 57 uM dopamine signal; AID 624465; actives 0.084% (n = 360,000); P14416; in the data active = activation above about 40%; inconclusive = between about 15% and that limit
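Agonist mode: compounds alone added to overnight-plated D2 PathHunter cells for 90 min at 37 C, with 57 uM final dopamine (EC100) defining full response. Beta-arrestin recruitment detected by chemiluminescent reagent, read after 1 h at ambient temperature.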
Hits are given with their value; - = inactive; ? = inconclusive; . = no result shown; ! = a repeat was not active. Only some compounds are listed: those with a hit (about 2.4% of all), similar ones and a draw of the others.

SMILES | D2 ag-1 | D2 antagonist | D2 PAM-1 | D2 PAM-2 | D2 ag-2
COc1ccccc1N1CCN(c2ccc(=O)n(CC(=O)NCc3ccc(F)cc3)n2)CC1 | - | . | . | . | .
CCOc1ccccc1CNC(=O)c1cnc2sc(N3CCCCCC3)nn2c1=O | - | . | . | - | .
COc1ccc(C(=O)Nc2cc3c(oc2=O)CCCC3=O)cc1 | - | - | - | 44.2 | -
CCN(C(=O)COc1ccccc1)c1nnc(-c2cccnc2)s1 | - | 41 | - | - | -
COc1ccc(CN2C3CCC2CC(NC(=O)c2cccc(F)c2)C3)cc1 (stereo not given) | - | 81 | - | - | -
CC(=O)Nc1ccc(N2C(=O)c3cccc4c(O)ccc(c34)C2=O)cc1 | 64 | - | - | - | -
Cc1ccc(C)c(NC(=O)COC(=O)c2cccc3c2C(=O)c2ccccc2C3=O)c1 | - | - | 54 | - | ?
CCn1c(=O)c2sccc2n2c(CCC(=O)NCc3ccc(Cl)cc3)nnc12 | - | . | . | - | .
O=C(CCN1CCN(CCO)CC1)Nc1ccccc1 | - | - | - | - | -
O=C1N/C(=N\S(=O)(=O)c2ccccc2)S/C1=C\c1cc([N+](=O)[O-])ccc1O | 33 | - | - | - | -
Cc1cc(NC(=O)C2CCCN2C(=O)Nc2c(C)cccc2C)ccc1-n1cnnn1 (stereo not given) | - | - | - | - | -
O=C(Nc1ccccc1)c1ccc2nc(-c3ccco3)c(-c3ccco3)nc2c1 | - | - | ? | - | -
CN1CCN(CCCC(=O)c2ccc(F)cc2)CC1 | - | - | - | - | -
O=C(NCCc1cccc(F)c1)C1CCC(=O)N(C2CCCCCC2)C1 (stereo not given) | - | 34 | - | - | -
Cc1ccc2c(c1)C(=O)OC(C(=O)Nc1ncc(Cc3ccc(C(C)C)cc3)s1)C2 (stereo not given) | - | . | . | - | .
O=[N+]([O-])c1cccc(-c2ccc(C(=S)N3CCOCC3)o2)c1 | - | 61 | - | - | -
CCc1ccc2nc(N(Cc3cccnc3)C(=O)c3cccs3)sc2c1 | - | . | . | - | .
Cc1nc(NS(=O)(=O)c2ccccc2)sc1NC(=O)Nc1ccccc1 | - | 55.3 | - | - | ?
COc1ccc(F)cc1S(=O)(=O)Nc1ccc2c(c1)CCCN2C(=O)c1cccs1 | - | . | . | - | .
CCN1Cc2cccc(C(=O)Nc3ccc(F)cc3)c2C1=O | . | . | . | - | .
COc1ccc(N2CCN(CCCn3c(=S)[nH]c4ccccc4c3=O)CC2)cc1 | - | - | - | - | -
Cc1ccc(-n2c(=O)c3c4c(sc3n(Cc3cc(=O)n5cc(Cl)ccc5n3)c2=O)CCC4)cc1C | . | . | . | - | .
Cc1cc(C(=O)NC2CCCC2)c2ccccc2n1 | . | . | - | - | -
CCSc1nnc(NC(=O)c2cc(C)on2)s1 | - | 56 | - | . | -
Cc1ccccc1CC(=O)N1CCCc2ccccc21 | - | - | - | - | -
SMILES | D2 ag-1 | D2 antagonist | D2 PAM-1 | D2 PAM-2 | D2 ag-2
Cc1cc(C)cc(NC(=O)c2cc(S(=O)(=O)N3CCCCCC3)cn2C)c1 | - | . | . | - | .
COc1ccc(N(C)C(=O)c2nn(-c3ccc(C)cc3)c(=O)n(C)c2=O)c(OC)c1 | - | . | . | - | .
O=Cc1ccc(OCC(=O)NCC2CCCO2)cc1 (stereo not given) | - | 30.1 | - | - | -
CC1=C/C(=N\OS(=O)(=O)c2ccccc2)C(C)=CC1=O | - | - | 79 | - | ?
COc1cc(OC)c2c(-c3ccccc3)cc(=O)oc2c1C(CC(=O)N1CCOCC1)c1ccc(N(C)C)cc1 (stereo not given) | - | 31 | - | - | -
CN(C)S(=O)(=O)c1cccc(NC(=S)N2CCc3ccccc32)c1 | - | - | - | - | -
Cc1nn(CC(=O)Nc2ccc(Br)cc2F)c(=O)c2cccn12 | - | 47 | - | - | -
CCOc1ncccc1C(=O)Nc1nnc(C)s1 | - | - | - | - | -
Clc1cccc(CN2CCN(c3nc4nonc4nc3NC3CC3)CC2)c1 | - | 38 | - | - | -
CCc1ccc(-n2c(=O)c3c4c(sc3n(CC(=O)NCCCOC)c2=O)CCCC4)cc1 | - | . | . | - | .
Cc1ccc(NC(=O)C(Cc2c[nH]c3ccccc23)NC(=O)OC(C)(C)C)c(C)c1 (stereo not given) | - | . | . | - | .
CCOc1ccc2ccccc2c1/C=N\NC(=O)OC | - | - | - | - | -
O=C(Cc1ccccc1[N+](=O)[O-])NCCc1ccc(F)cc1 | - | - | - | - | -
COc1ccccc1N1CCN(c2cc(C)nc3c(-c4ccc(Cl)cc4)c(C)nn23)CC1 | - | . | . | - | .
COc1ccccc1CN1C[C@@H]2C[C@@H](c3ccc(C)c(C)c3)N3CCC[C@@]23C1=O | - | 34.9 | - | - | -
Cc1ccc(OCCCCN2CCc3ccccc3C2)c(C)c1 | - | 76 | - | - | -
CC(C)N=c1scc(-c2ccco2)n1/N=C/c1ccc(O)c(O)c1 | - | - | - | - | -
CCN(CC)S(=O)(=O)c1ccc2c(c1)N(CC(=O)NCCCN1CCN(c3cc(C)ccc3C)CC1)C(=O)CO2 | - | . | . | - | .
Cc1c(Cl)cccc1NC(=O)Cc1ccc([N+](=O)[O-])cc1 | - | 45 | - | - | -
CCOc1ccc(CNCCN2CCCC2)cc1 | - | 74 | - | - | -
COc1ccc(N2CC(C(=O)N/N=C/c3ccccc3)CC2=O)cc1 (stereo not given) | - | - | - | - | -
CCCn1c(CCc2ccccc2)nnc1SCC(=O)N1CCCC1 | - | - | - | - | -
COc1ccc(C2Nc3ccccc3C(=O)N2NS(=O)(=O)c2ccccc2)cc1 (stereo not given) | - | 39.0 | - | - | -
O=C(Nc1cccnc1)c1ccc2snnc2c1 | - | 35 | - | - | -
O=C(COC(=O)c1ccc(O)cc1)Nc1ccccc1[N+](=O)[O-] | - | 38 | - | - | -
SMILES | D2 ag-1 | D2 antagonist | D2 PAM-1 | D2 PAM-2 | D2 ag-2
COc1ccc(CCNC(=O)CCNC(=O)c2ccc(Br)cc2)cc1OC | 34.9 | - | - | - | -
Cc1c(Cl)cccc1NC(=O)CSc1ncc2c(n1)-c1ccccc1N(C)S2(=O)=O | - | . | . | - | .
CC(=O)c1c(-c2ccc(Cl)cc2Cl)noc1C | - | 30 | - | - | -
Cc1cc(C(=O)N2CCN(S(=O)(=O)c3ccccc3F)CC2)c(C)o1 | - | - | - | 47 | -
C=CCn1c(COc2ccc(F)cc2)nnc1SC(C)C(=O)NCC1CCCO1 (stereo not given) | - | 61.3 | - | - | -
COc1cc2[nH]c(=S)nc(NCc3ccc(C)cc3)c2cc1OC | - | 41 | - | - | -
COc1ccc2c(C)c(CCC(=O)NCCc3ccccc3)c(=O)oc2c1 | - | . | . | - | .
O=C(CSc1n[nH]c(-c2ccc(S(=O)(=O)N3CCCCC3)cc2)n1)Nc1nccs1 | - | 39.2 | - | - | -
